Experimental data published in PubChem BioAssay AID686979 (National Center for Advancing Translational Sciences (NCATS), 2013).
Out of some 420,000 compounds screened, about 50,000 (12%) were called active. Inconclusive results (about 26%) are left out. This excerpt belongs to a sample that is enriched for actives. Values without a mark were called inactive. Calls come from the whole dose curve; as a rule, active = well fitted inhibition curve with a large enough effect; inconclusive = small, poorly fitted or top-dose-only effect; inactive = flat fitted curve, though single readings scatter.

test: qHTS for Inhibitors of human tyrosyl-DNA phosphodiesterase 1 (TDP1): qHTS in cells in presence of CPT; details: chicken DT40 Tdp1-/-;hTDP1 cells + 20 nM CPT, ATP luminescence, 48 h; series mostly up to 46.2 µM; activity change, negative = growth inhibition: at the top concentration; note: nearly all actives have a fitted effect of over 55% in size
Summary of the method: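 Chicken DT40 Tdp1-/- cells stably complemented with human TDP1 were seeded at 400 cells/well in medium containing 20 nM camptothecin, exposed to pin-transferred compounds, and grown at 37 °C for at least 48 hr. Viability was read as ATP luminescence.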
% is set by controls: 0 for no effect and ±100 for the full control effect; potency is the fitted concentration of half-maximal effect.

| SMILES | activity change, negative = growth inhibition | Potency |
| --- | --- | --- |
| COc1ncc2nc(-c3ccc(Cl)cc3)c(=O)n(C)c2n1 | 1.69% |  |
| COc1cccc(C(=O)OCC(=O)c2[nH]c(C)c(C(C)=O)c2C)c1 | -19.6% |  |
| COC(=O)C[C@H]1C=C[C@@H](NS(=O)(=O)c2ccc(C)cc2)[C@@H](CO)O1 | 13.9% |  |
| CCn1c(COc2ccccc2)nnc1SCC(=O)NCc1ccco1 | -0.143% |  |
| Cc1cc(C)c(S(=O)(=O)N2C=CC(C(F)(F)F)=NCC2)c(C)c1 | 2.91% |  |
| O=C(c1ccco1)N1CCN(c2cccc(Cl)c2)CC1 | -25.2% |  |
| COC(=O)c1ccc(CN2C(=O)NC(c3ccccc3)(c3ccccc3)C2=O)o1 | -4.55% |  |
| CN(C)c1ccc(C(CC(=O)O)C(=O)O)cc1 (stereo unspecified) | -3.14% |  |
| COCC1CCCN(C(=O)c2ccc3oc(C(C)C)nc3c2)C1 (stereo unspecified) | -8.78% |  |
| COc1ccc(CCNC(=O)C(=O)NCC2CCNCC2)cc1OC | 2.42% |  |
| Cc1ccc(C(=O)OCC(=O)N2CC(C)CC(C)C2)cc1S(=O)(=O)N1CCCCC1 (stereo unspecified) | -15.4% |  |
| CSc1nc(Nc2ccc(F)cc2)cc(-c2ccccc2)n1 |  | 14.6 µM (active) |
| Nn1c(SCC(=O)NC2CCCC2)nnc1-c1ccccc1F | -15.8% |  |
| COc1ccc(S(=O)(=O)N2CCN(CC(=O)N3c4ccccc4CC3C)CC2)cc1OC (stereo unspecified) | 0.557% |  |
| CC(=O)Nc1ccc(S(=O)(=O)NC(C)C(=O)OCC(=O)NC2CCCC2)cc1 (stereo unspecified) | -4.92% |  |
| CCOc1ccc(NC(=O)c2cccc3c2C(=O)N(CC2CCCO2)C3)cc1 (stereo unspecified) | -6.22% |  |
| O=C(NCCCN1CCOCC1)c1ccc(N2CCCC2)c([N+](=O)[O-])c1 | 13.4% |  |
| CN(/N=C/c1ccccc1)C(=S)c1ccccc1 | -24.4% |  |
| Cc1cccc(-c2nc(SCc3ccc(Br)cc3)n3[nH]c(=O)cc3n2)c1 |  | 16.4 µM (active) |
| Cc1ccc(CNC(=O)Cn2c(=O)ccc3cc(S(=O)(=O)N4CCCC4)ccc32)cc1 | -22.5% |  |
| CCC1CN(CCNC(=O)c2cccc(C)n2)Cc2cc(OC)ccc2O1 (stereo unspecified) | 5.22% [at 9.04 µM] |  |
| COc1ccc(Cl)cc1N(CC(=O)N1CCCCC1)S(C)(=O)=O | -0.885% |  |
| CCn1c(SCC(=O)NC2CCCC2)nnc1-c1ccoc1C | -9.67% |  |
| CCn1cc(C(=O)OCC(=O)Nc2cccc(C)c2)c(=O)c2ccc(C)nc21 | -10% |  |
| O=S(=O)(/C=C/c1ccccc1)N1CCNCC1 | -4.52% |  |
| CC(C)N(c1ccccc1)c1ncnc(NCCC(=O)O)c1[N+](=O)[O-] | -14.3% |  |

| SMILES | activity change, negative = growth inhibition | Potency |
| --- | --- | --- |
| Cn1cccc1/C=C1\SC(=O)N(CC(=O)Nc2ccc(F)cc2)C1=O | -23% |  |
| Cc1cccc(N2CCN(C(=O)c3ccc4c(c3)CCN4S(=O)(=O)c3ccccc3)CC2)c1C |  | 5.8 µM (active) |
| Cc1nc(C(F)(F)F)ccc1C(=O)N1CCC1(C)C(=O)NS(=O)(=O)c1ccccc1Cl (stereo unspecified) | -5.55% |  |
| O=C1NN(c2ccccc2)C(=O)/C1=C/c1ccc(-c2cccc(C(=O)O)c2)o1 | -25.8% |  |
| CN(O)C(=S)c1ccccc1 |  | 0.13 µM (active) |
| CC(=O)c1ccc(OCC(=O)N(C)C2CCS(=O)(=O)C2)cc1 (stereo unspecified) | 3.48% |  |
| O=C1Nc2c(Br)cc(Br)cc2C1(O)N1CCOCC1 (stereo unspecified) |  | 5.17 µM (active) |
| COc1cccc(NC(=O)N2CCC(NC(=O)C(Cc3cccc(C)c3)NC(C)=O)CC2)c1 (stereo unspecified) | -13.8% |  |
| COc1ccc(S(=O)(=O)N2CCN(CC(=O)NCC3(N4CCOCC4)CCCCC3)CC2)cc1 | -11.5% |  |
| O=C(Cn1cc(C(F)(F)F)ccc1=O)N/N=C/c1ccc(Cl)cc1Cl | -30% |  |
| CNC(=O)C[C@H]1C(=O)N(c2ccc(OC)cc2)C[C@@H]1Cc1ccccc1 | -26.9% |  |
| Cc1cccc(NC(=O)NC2(C)CCS(=O)(=O)C2)c1 (stereo unspecified) | 25.1% |  |
| CCN1CCN(Cc2c(O)ccc3c(=O)c(-c4ccc(OC)c(OC)c4)c(C(F)(F)F)oc23)CC1 |  | inactive |
| COc1ccc2[nH]c3c(c2c1)CCN1C(=O)C(CC(=O)NCCCN(C)C)C[C@H](C(=O)N2CCOCC2)[C@@]31CCC1CCCC1 (stereo partly specified) | -11.2% |  |
| Cc1cc2c3ccccc3[nH]c(=O)n2n1 | -12% |  |
| COc1ccc(-n2c(SC)nc(O)cc2=O)cc1 | 3.21% |  |
| Cc1ccc2nc(NC(=O)C3CSC4(C)CCC(=O)N34)sc2c1 (stereo unspecified) | -18.2% |  |
| Cc1ccccc1NC(=O)Cc1nc(COC(=O)CNC(=O)c2ccc(Cl)cc2Cl)cs1 | -6.01% |  |
| O=C(C[C@H]1CC[C@@H](NC(=O)c2ccncc2)[C@@H](CO)O1)NCC1CC1 | 17.7% |  |
| CCN(C(=O)CN1CCN(Cc2ccccc2)CC1)c1c(N)n(Cc2ccccc2)c(=O)[nH]c1=O |  | 11.6 µM (active) |
| NC(=O)C(=O)N/N=C/c1ccc([N+](=O)[O-])o1 |  | 10.6 µM (active) |
| CC(C)Sc1nnc([C@H](Cc2ccccc2)NC(=O)OC(C)(C)C)o1 | 9.14% |  |
| COc1cc(C(=O)Nn2c(O)c(C3=c4ccccc4=NC3=O)sc2=S)ccc1O | 0.512% |  |
| CCOCCc1nn2c(=O)cc(CSCC(=O)Nc3cccc(C)c3C)nc2s1 |  | inactive |
| CC(NS(=O)(=O)c1ccc(OCC(=O)N2CCCC2)cc1)c1ccccc1 (stereo unspecified) | -4.52% |  |
